Drawing on PubChem BioAssay (NCI), this text covers growth for 13 molecules.

This is part of a sample that, as a whole, favours compounds with a hit. Of some 83,000 tested, about 20% had one in any assay.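 Growth was measured after 48 h exposure to one concentration of compound in 96-well plates. Values under 10 count as active.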 A number with no mark means an inactive call. Active and inactive are the calls of the source.

What all share (assay): NCI-60 one-dose screen, 48 h (100 = growth as untreated, 0 = no growth, -100 = all killed)
Holding throughout (settings): 10 µM

Test [1] relates to NCI-H23 lung.
The subject of test [2] is NCI-H226 lung.
Test [3] concerns NCI-H322M lung.
For test [4], the system named is HOP-62 NSCLC.
The subject of test [5] is NCI-H460 lung.
Test [6] concerns HOP-92 NSCLC.
For test [7], the system named is NCI-H522 lung.
In test [8] the test system is A549/ATCC NSCLC.
Test [9] deals with 786-0 renal.
Test [10] relates to COLO 205 colon.
Test [11] deals with DU-145 prostate.
The test system of test [12] is K-562 leukemia.
Test [13] deals with MALME-3M melanoma.
For test [14], the system named is MDA-MB-231 breast.
Test [15] deals with RXF 393 renal.
Test [16] has as its system SF-268 CNS.
The subject of test [17] is SF-295 CNS.
For test [18], the system named is SF-539 CNS.
Test [19] deals with UACC-257 melanoma.
In test [20] the test system is M14 melanoma.

As to `CCCCC(=O)N(c1ccc(Nc2c3ccccc3nc3cc([N+](=O)[O-])ccc23)cc1)S(C)(=O)=O`, the growth was 81.8% in [1]; 71.3% in [2]; 82.1% in test [3]; 56% in test [4]; 14% in [5]; 39.2% in test [6]. Besides, the growth was 50.7% in test [7]; 34% in test [8]; 74.3% in test [9]; 88.1% in test [10]; 26.3% in [11]; 64.3% in [12]. For the same molecule, the growth was 92.7% in test [13]; 84.6% in test [14]; 75.8% in [15]; 53% in test [16]; 34.4% in [17]; 79.8% in [18]. The values for the growth in test [19] and in test [20] were 79.8% and 92.9%, respectively.
For the molecule `COc1cc(CSc2nc3ccc(C)cc3c(=O)n2Cc2ccccc2)cc(OC)c1OC`, the growth in test [1] was 21.3%; in [2] it was 47.3%; in [3], 46.2%; in test [4], 40.5%; in [5], 17.7%; in test [6] it was 56.6%. Besides, the growth was -14.5% (active) in [7]; 40% in [8]; 46.8% in test [9]; -18.7% (active) in [10]; 9.78% (active) in test [11]; 13.8% in test [12]. For the same molecule, the growth was 30.1% in test [13]; 44.4% in test [14]; -16.9% (active) in test [15]; 51.5% in [16]; 31% in test [17]; -16.4% (active) in test [18]. Besides, the values for the growth in [19] and in [20] were 47.4% and 35.6%, respectively.
Consider `NC(=O)C1CCCN(Cc2c[nH]c3ccccc23)C1` (stereo not given), for which the growth in [1] is 95.8%; in test [2], 84.5%; in test [3], 98.5%; in test [4], 91.1%; in test [5], 106%; in test [6], 96.2%. Moreover, the growth is 84.6% in [7]; 96.4% in test [8]; 105% in [9]; 104% in test [10]; 106% in [11]; 97.3% in test [12]. Moreover, the growth in test [13] is 99.7%; in test [14] it was 99.8%; in test [15] it was 95.2%; in [16], 96%; in [17], 92.7%; in [18] it was 92.9%. In addition, the figures for the growth in test [19] and in test [20] were 96.5% and 99%, respectively.
As for `CCCCCc1cc[n+](CC(=O)c2ccc(Cl)cc2)cc1`, the growth is 81.5% in [1]; 90.8% in test [2]; 85.3% in [3]; 92.7% in test [4]; 98.5% in [5]; 78% in [6]. Further, the growth in [7] is 72.1%; in [8], 91.3%; in test [9] it was 76.2%; in test [10], 80.5%; in test [11] it was 95.2%; in [12], 90.7%. Besides, the growth in [13] was 89.8%; in test [14], 76.6%; in test [15] it was 95.6%; in test [16], 84.7%; in test [17], 94%; in test [18], 93.9%. For the same molecule, the growth in test [19] was 97.5%; in test [20], 85.9%.
As to `C[N+]1=C(/C=C/c2ccc(I)cc2)C(C)(C)c2ccccc21`, the growth in [1] was 82%; in [2], 104%; in test [3], 89.1%; in [4] it was 108%; in test [5], 103%; in test [6], 65%. Also, the growth in test [7] was 68.8%; in [8], 109%; in test [9], 97.4%; in test [10], 95%; in test [11] it was 104%; in [12], 109%. For the same molecule, the growth in test [13] was 86%; in [14], 67.1%; in test [15], 70.7%; in test [16] it was 89.9%; in test [17], 100%; in test [18], 98.7%. Further, the growth in test [19] is 104%; in [20], 91%.
`C=CCOc1ccc2c(c1)CC[C@@H]1[C@@H]2CC[C@]2(C)C(=O)/C(=N/O)C[C@@H]12`: the growth is 60.1% in test [1]; 76.2% in test [2]; 50.9% in test [3]; 56.7% in test [4]; 64% in [5]; -5.15% (active) in test [6]. The growth is 44.5% in test [7]; 58.5% in [8]; 47.3% in [9]; 40.8% in [10]; 21.8% in test [11]; 19.5% in [12]. Further, the growth is 74.4% in [13]; 9.69% (active) in [14]; 1.96% (active) in [15]; 43.8% in test [16]; 78.7% in [17]; 86.6% in [18]. For the same molecule, the growth in [19] was 76.5%; in [20] it was 61.3%.
In the case of `CCOC(=O)c1c(C)n(-c2ccc(Cl)cc2)c2ccc(OC(=O)/C=C/c3ccccc3)cc12`, the growth is 93.3% in test [1]; 95.1% in [2]; 94.8% in test [3]; 95% in [4]; 99.1% in test [5]; 58% in test [6]. The growth in [7] is 82.3%; in [8], 67.7%; in test [9], 94.3%; in [10] it was 93.1%; in test [11], 91%; in test [12], 25.4%. Further, the growth is 72.9% in test [13]; 63.4% in test [14]; 73.7% in [15]; 94.1% in test [16]; 79.4% in test [17]; 92.7% in [18]. Also, the growth in test [19] was 84.2%; in test [20], 83.1%.
Turning to `CCOC(=S)Sc1ccc([N+](=O)[O-])cc1[N+](=O)[O-]`, the growth in test [1] was 97.3%; in test [2], 88.8%; in [3], 93.3%; in test [4], 94%; in test [5] it was 106%; in [6] it was 48.6%. Also, the growth in test [7] was -1.29% (active); in [8], 83.2%; in test [9], 102%; in [10], -13.1% (active); in [11], 95.5%; in [12] it was 7.81% (active). The growth is 84.1% in [13]; 88.4% in test [14]; 108% in test [15]; 104% in test [16]; 99.2% in test [17]; 26.2% in test [18]. The growth in [19] was 79.2%; in test [20], 36.2%.
With `COC(=O)c1cnc2c(c1)Oc1ccc(Cl)cc1-c1cc(C)nn1-2`, the growth in [1] was 74.5%; in test [2], 66.3%; in test [3], 66.9%; in test [4], 68.3%; in [5] it was 29.5%; in test [6], 85.6%. The growth in [7] is 82.3%; in test [8], 59.2%; in test [9], 97.5%; in test [10], 71.5%; in test [11], 79.6%; in test [12], 95.8%. In addition, the growth is 94.8% in test [13]; 35% in [14]; 89.8% in test [15]; 78.9% in test [16]; 92.3% in test [17]; 46.1% in test [18]. In addition, the growth was 107% in [19] and 95.3% in test [20].
`C[N+]1(CC2CO2)CCCCCC1` (stereo not given): the growth was 110% in [1]; 99.4% in [2]; 107% in test [3]; 103% in test [4]; 106% in test [5]; 113% in [6]. The growth in [7] was 107%; in [8], 107%; in test [9], 105%; in [10], 120%; in test [11], 107%; in test [12] it was 119%. The growth in test [13] was 95.8%; in test [14] it was 116%; in test [15] it was 103%; in test [16], 104%; in test [17], 103%; in [18], 95.8%. Moreover, the growth was 99.4% in test [19] and 106% in [20].
On to `COc1ccc(S(=O)(=O)Nc2cc(/C=C\c3cc(OC)c(OC)c(OC)c3)ccc2OC)cc1`, for which the growth in test [1] is 27.6%; in [2], 11.8%; in [3], 23.8%; in [4], 48.7%; in test [5] it was 5.27% (active); in test [6], 12.7%. Further, the growth was -27.9% (active) in [7]; 18% in test [8]; 19% in [9]; -59.2% (active) in test [10]; -12.8% (active) in [11]; 11.1% in test [12]. Further, the growth in [13] was 50%; in [14] it was 7.83% (active); in test [15] it was 16.4%; in test [16] it was 9.24% (active); in test [17], 13%; in test [18], -13% (active). Also, the growth in test [19] is 47.7%; in [20], 8.41% (active).
As for `N#CN1CC[C@H](C(=O)Nc2ncc(-c3ccccc3)s2)C1`, the growth in [1] is -9.83% (active); in [2] it was -6.52% (active); in test [3] it was 28.4%; in test [4], -3.88% (active); in [5], 2.02% (active); in test [6] it was 0.798% (active). Moreover, the growth in test [7] was -35.6% (active); in [8], -5.79% (active); in test [9] it was 3.56% (active); in test [10], -63.3% (active); in test [11] it was 0.607% (active); in test [12] it was 2.31% (active). Also, the growth in test [13] was -16.4% (active); in test [14] it was 3.84% (active); in test [15], -45% (active); in test [16] it was 0.182% (active); in test [17], 18.8%; in [18] it was -16.9% (active). The growth in test [19] was -8.04% (active); in [20], -7.98% (active).
In the case of `CC(Oc1ccc(Cl)cc1)c1ccccc1` (stereo not given), the growth is 102% in [1]; 93% in test [2]; 87.1% in test [3]; 98.3% in [4]; 104% in test [5]; 95% in test [6]. For the same molecule, the growth is 103% in [7]; 102% in test [8]; 98.5% in [9]; 105% in test [10]; 107% in [11]; 101% in test [12]. Besides, the growth in test [13] is 80.1%; in test [14], 105%; in test [15], 103%; in [16], 104%; in [17], 96%; in test [18] it was 102%. The growth in [19] is 98.9%; in test [20] it was 101%.
